± gives the standard deviation of the averaged measurements. About 6,500 targets were measured; listed, in parts, are those with the largest changes and a random draw of the rest.
Columns and labels:
Experiment in all cases: NP40-soluble protein abundance relative to vehicle (solubility fold change) (ratio); higher = more soluble protein in presence of ATP
[1] = target: A0A075B6F5|F5GXR6|Q8IUG5|Q8IUG5-2 (UniProt Q8IUG5)
Outline: (§1)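 Data come from three independent experiments in which Dounce-homogenised Jurkat crude lysate was treated at eight concentrations from 0.1 to 10 mM. Treatment ran 10 min at room temperature and then 3 min at 37 °C, after which 0.8% NP40 and benzonase were added for 60 min at 4 °C before ultracentrifugation. The supernatant underwent TMT labelling and LC-MS/MS, and vsn-normalised intensities were expressed as fold change against the detergent-processed vehicle in each replicate.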

[2] = target: A0A087WTM7|P04114 (UniProt P04114)
Outline: as §1

[3] = target: T1, A0A087WV29|Q9H0A0 (UniProt Q9H0A0)
T1 sequence (whole entry): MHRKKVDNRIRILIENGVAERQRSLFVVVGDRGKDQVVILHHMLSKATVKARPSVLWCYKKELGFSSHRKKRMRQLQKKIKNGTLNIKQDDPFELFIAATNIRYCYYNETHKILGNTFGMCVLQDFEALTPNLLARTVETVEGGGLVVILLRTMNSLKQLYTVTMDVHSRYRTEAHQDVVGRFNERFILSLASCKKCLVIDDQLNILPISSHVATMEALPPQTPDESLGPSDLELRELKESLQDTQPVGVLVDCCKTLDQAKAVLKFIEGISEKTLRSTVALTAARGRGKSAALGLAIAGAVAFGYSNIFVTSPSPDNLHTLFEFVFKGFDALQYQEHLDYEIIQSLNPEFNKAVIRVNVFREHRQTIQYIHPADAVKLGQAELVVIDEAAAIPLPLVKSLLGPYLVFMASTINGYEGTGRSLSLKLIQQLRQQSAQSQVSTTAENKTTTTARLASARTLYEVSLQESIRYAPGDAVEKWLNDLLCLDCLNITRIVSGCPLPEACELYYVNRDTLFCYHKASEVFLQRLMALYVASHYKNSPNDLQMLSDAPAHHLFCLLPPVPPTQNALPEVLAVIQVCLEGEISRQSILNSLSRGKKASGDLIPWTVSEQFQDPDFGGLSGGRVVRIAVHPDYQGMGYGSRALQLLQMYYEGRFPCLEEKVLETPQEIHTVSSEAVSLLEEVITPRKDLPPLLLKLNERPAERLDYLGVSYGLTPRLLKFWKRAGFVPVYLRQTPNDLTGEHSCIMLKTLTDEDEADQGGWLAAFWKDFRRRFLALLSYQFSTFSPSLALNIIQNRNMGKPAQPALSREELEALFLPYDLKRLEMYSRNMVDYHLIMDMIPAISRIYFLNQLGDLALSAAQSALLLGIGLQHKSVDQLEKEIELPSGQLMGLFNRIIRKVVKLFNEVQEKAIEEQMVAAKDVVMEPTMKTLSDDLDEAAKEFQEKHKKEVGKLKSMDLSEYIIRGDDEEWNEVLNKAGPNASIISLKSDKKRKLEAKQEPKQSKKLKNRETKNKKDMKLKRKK
Outline: as §1

[4] = target: T2, A0A087WVA8|Q8IWB9|Q8IWB9-2 (UniProt Q8IWB9)
T2 sequence (whole entry): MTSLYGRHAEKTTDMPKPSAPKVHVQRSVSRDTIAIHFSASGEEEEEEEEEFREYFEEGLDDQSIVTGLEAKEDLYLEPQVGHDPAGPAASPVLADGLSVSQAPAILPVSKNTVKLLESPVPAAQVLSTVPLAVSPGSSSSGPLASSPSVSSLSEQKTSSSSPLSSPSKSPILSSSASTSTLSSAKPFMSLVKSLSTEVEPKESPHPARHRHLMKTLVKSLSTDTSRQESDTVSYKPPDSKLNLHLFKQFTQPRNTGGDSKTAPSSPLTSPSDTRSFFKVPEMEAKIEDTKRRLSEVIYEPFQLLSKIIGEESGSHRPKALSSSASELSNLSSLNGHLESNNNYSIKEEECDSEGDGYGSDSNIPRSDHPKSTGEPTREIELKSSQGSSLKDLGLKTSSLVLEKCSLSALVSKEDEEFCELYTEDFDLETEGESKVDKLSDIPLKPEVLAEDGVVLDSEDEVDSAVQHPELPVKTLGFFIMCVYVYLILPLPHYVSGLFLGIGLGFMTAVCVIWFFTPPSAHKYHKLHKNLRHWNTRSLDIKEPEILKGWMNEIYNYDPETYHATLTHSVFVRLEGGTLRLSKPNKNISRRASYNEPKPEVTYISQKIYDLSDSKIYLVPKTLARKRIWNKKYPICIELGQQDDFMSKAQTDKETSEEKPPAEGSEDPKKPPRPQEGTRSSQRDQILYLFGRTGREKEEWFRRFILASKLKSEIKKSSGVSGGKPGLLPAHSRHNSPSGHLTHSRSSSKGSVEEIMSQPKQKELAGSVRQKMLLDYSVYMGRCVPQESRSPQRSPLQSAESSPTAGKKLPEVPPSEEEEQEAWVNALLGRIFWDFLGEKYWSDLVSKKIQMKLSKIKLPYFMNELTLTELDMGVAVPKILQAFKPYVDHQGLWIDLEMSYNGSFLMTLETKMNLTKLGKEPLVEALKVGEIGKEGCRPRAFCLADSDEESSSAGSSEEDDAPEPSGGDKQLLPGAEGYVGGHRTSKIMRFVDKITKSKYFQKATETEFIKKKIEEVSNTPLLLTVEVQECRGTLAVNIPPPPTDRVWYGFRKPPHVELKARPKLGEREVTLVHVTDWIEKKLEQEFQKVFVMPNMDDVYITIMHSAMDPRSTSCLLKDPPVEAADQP
Outline: as §1

[5] = target: A0A087WWP8 (UniProt Q5VWQ0)
Chain of A0A087WWP8 (Q5VWQ0 whole entry): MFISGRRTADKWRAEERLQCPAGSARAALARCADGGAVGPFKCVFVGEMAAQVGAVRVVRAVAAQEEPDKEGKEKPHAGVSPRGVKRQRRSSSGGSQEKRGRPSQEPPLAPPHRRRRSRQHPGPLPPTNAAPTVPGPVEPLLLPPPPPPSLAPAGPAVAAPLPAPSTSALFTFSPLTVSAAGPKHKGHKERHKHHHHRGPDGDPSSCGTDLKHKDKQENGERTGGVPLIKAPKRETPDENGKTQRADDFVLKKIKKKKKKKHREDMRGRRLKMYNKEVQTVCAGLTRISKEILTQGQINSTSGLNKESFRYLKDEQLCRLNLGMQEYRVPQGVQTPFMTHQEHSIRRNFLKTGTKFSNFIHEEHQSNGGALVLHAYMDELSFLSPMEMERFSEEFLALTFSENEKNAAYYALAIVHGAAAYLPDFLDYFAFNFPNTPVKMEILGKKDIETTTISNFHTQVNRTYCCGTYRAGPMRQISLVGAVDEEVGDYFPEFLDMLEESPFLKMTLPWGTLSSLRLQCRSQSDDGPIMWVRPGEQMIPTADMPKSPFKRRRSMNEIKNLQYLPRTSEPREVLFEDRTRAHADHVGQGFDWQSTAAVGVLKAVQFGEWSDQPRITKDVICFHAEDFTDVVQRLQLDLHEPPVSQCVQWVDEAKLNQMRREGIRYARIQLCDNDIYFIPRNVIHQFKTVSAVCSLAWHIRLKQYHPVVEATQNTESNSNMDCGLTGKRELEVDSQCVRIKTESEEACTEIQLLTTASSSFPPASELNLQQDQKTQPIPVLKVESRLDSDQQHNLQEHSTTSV
Outline: as §1

[6] = target: T3, A0A087WWS1|Q96FV9 (UniProt Q96FV9)
T3 sequence (whole entry): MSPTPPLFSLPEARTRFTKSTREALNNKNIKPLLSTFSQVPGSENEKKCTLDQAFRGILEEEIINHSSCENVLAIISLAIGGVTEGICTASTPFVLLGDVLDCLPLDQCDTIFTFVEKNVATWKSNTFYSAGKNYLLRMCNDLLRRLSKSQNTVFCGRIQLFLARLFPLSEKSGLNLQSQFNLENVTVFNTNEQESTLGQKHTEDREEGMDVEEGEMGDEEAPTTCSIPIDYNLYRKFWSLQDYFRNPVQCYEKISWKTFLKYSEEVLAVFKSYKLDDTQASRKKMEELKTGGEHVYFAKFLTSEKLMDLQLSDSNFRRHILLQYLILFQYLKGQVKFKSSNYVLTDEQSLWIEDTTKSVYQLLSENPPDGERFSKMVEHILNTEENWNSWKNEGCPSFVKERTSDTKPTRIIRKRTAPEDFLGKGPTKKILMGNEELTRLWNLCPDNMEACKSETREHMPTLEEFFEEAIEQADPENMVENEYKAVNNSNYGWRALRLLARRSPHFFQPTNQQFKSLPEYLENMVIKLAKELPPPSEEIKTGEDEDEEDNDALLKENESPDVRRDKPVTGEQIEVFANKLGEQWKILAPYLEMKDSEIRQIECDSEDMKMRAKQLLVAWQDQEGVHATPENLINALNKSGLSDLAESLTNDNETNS
Outline: as §1

[7] = target: A0A087WXC5|O95299|H7C2X4 (UniProt O95299)
Chain of A0A087WXC5|O95299|H7C2X4 (O95299 whole entry, one chain of several): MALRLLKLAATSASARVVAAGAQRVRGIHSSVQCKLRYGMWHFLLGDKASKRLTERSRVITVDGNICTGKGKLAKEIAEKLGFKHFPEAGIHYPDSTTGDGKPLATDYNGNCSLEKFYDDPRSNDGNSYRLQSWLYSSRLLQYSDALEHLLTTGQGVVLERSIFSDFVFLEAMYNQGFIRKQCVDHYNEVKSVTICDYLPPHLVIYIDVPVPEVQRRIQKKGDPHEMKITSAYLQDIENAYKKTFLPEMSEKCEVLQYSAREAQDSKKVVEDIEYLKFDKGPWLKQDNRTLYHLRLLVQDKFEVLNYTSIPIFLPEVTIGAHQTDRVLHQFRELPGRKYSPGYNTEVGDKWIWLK
Outline: as §1

[8] = target: A0A087WY00|F8W6H6|Q9Y4I1|Q9Y4I1-2|Q9Y4I1-3|G3V394 (UniProt Q9Y4I1)
Chain of A0A087WY00|F8W6H6|Q9Y4I1|Q9Y4I1-2|Q9Y4I1-3|G3V394 (Q9Y4I1 whole entry, one chain of several): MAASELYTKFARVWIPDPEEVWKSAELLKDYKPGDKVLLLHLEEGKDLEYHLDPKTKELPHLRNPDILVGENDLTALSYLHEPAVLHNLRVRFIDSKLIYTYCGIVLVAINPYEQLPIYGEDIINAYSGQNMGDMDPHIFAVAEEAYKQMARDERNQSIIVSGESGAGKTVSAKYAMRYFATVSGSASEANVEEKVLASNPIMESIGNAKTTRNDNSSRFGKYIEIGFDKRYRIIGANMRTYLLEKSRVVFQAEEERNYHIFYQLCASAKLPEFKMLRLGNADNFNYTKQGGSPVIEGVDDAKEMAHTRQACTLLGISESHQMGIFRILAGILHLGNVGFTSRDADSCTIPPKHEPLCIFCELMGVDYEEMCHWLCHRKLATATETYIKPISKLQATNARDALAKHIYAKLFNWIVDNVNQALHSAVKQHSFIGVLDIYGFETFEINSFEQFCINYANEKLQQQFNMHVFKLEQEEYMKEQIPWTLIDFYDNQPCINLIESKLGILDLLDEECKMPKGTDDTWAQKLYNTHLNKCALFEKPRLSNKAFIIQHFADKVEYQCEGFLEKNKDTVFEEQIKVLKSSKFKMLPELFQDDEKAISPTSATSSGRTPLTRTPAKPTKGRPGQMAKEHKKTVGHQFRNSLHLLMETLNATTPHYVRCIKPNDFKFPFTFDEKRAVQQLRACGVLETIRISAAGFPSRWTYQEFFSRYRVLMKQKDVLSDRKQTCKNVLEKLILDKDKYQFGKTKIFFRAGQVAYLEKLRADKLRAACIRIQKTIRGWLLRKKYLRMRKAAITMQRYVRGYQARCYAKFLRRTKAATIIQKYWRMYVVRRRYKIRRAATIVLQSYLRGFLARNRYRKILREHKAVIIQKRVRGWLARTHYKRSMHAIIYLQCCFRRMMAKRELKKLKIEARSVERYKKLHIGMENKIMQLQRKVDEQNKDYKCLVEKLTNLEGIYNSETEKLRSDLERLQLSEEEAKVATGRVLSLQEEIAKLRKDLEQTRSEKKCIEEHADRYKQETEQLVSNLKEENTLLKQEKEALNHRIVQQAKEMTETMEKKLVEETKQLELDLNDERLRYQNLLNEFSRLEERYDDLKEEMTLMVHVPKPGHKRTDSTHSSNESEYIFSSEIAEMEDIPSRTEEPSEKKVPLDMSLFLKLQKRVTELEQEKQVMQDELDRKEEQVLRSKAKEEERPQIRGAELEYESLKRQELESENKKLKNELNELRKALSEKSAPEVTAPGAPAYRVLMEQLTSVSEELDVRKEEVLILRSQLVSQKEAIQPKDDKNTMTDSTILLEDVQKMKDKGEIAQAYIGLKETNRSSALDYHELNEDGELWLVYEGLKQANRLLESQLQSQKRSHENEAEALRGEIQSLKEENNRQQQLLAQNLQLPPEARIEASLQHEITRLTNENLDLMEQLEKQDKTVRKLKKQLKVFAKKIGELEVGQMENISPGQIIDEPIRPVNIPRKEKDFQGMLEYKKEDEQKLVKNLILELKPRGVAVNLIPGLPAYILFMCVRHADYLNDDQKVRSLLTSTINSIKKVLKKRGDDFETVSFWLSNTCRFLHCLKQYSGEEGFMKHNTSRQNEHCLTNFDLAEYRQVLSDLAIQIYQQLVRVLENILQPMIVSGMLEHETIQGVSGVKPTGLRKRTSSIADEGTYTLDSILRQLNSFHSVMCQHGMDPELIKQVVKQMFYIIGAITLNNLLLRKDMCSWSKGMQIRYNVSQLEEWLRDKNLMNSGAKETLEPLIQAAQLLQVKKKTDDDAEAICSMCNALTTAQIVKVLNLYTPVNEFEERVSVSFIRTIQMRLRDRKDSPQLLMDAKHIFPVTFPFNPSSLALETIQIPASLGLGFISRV
Outline: as §1

[9] = target: T4, A0A087WYG2|E9PFH7|Q9UPT6 (UniProt Q9UPT6)
T4 sequence (whole entry): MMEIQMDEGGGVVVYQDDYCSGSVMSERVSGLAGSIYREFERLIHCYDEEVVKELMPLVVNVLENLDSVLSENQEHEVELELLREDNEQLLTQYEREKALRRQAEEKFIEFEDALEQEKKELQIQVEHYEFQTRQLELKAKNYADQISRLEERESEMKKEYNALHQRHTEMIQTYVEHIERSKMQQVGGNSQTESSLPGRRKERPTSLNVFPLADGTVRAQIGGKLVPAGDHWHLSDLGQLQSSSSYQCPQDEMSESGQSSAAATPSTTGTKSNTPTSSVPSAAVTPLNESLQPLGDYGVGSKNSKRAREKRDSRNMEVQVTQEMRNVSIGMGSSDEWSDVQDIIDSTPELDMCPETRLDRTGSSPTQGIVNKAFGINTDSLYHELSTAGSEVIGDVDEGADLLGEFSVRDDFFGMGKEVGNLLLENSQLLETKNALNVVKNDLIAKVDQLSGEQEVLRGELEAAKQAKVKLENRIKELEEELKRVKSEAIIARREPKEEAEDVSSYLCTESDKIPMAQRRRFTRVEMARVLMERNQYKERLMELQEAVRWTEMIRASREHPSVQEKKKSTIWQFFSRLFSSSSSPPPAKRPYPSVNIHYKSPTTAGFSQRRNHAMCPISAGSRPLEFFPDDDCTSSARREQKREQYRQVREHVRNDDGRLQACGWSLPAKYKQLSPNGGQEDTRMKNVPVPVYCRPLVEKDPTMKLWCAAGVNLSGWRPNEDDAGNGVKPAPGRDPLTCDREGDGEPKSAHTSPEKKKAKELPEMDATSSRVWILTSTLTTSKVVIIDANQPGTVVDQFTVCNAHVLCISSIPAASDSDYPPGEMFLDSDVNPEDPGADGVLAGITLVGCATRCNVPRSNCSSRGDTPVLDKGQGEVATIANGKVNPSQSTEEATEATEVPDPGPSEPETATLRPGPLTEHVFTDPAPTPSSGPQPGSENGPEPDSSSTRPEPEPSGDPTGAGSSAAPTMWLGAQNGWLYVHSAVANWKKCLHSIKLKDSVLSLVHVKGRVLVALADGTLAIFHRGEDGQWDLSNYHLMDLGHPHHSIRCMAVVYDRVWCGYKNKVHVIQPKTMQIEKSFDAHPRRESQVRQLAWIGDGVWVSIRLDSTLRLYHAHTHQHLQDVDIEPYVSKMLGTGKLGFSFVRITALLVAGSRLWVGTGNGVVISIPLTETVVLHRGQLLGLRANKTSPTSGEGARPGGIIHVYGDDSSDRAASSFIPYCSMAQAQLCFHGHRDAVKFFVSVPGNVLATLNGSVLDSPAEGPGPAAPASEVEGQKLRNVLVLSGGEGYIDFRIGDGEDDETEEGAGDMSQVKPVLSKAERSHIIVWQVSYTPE
Outline: as §1

SMILES: Nc1ncnc2c1ncn2[C@@H]1O[C@H](COP(=O)(O)OP(=O)(O)OP(=O)(O)O)[C@@H](O)[C@H]1O [adenosine triphosphate]
- NP40-soluble protein abundance ([1]; concentration: 1mM): 0.986 ± 0.023
- NP40-soluble protein abundance ([1]; concentration: 2mM): 0.927 ± 0.014
- NP40-soluble protein abundance ([1]; concentration: 4mM): 1.1 ± 0.016
- NP40-soluble protein abundance ([1]; concentration: 6mM): 1.06 ± 0.022
- NP40-soluble protein abundance ([1]; concentration: 8mM): 1.14 ± 0.13
- NP40-soluble protein abundance ([1]; concentration: 10mM): 1.18 ± 0.18
- NP40-soluble protein abundance ([2]; concentration: 1mM): 1.09 ± 0.039
- NP40-soluble protein abundance ([2]; concentration: 2mM): 1.05 ± 0.029
- NP40-soluble protein abundance ([2]; concentration: 4mM): 0.98 ± 0.11
- NP40-soluble protein abundance ([2]; concentration: 6mM): 0.965 ± 0.086
- NP40-soluble protein abundance ([2]; concentration: 8mM): 0.976 ± 0.082
- NP40-soluble protein abundance ([2]; concentration: 10mM): 0.989 ± 0.074
- NP40-soluble protein abundance ([3]; concentration: 1mM): 1.2 ± 0.1
- NP40-soluble protein abundance ([3]; concentration: 2mM): 1.37 ± 0.1
- NP40-soluble protein abundance ([3]; concentration: 4mM): 1.59 ± 0.11
- NP40-soluble protein abundance ([3]; concentration: 6mM): 1.69 ± 0.18
- NP40-soluble protein abundance ([3]; concentration: 8mM): 2.15 ± 0.14
- NP40-soluble protein abundance ([3]; concentration: 10mM): 2.32 ± 0.22
- NP40-soluble protein abundance ([4]; concentration: 1mM): 1.02 ± 0.043
- NP40-soluble protein abundance ([4]; concentration: 2mM): 0.975 ± 0.072
- NP40-soluble protein abundance ([4]; concentration: 4mM): 0.984 ± 0.062
- NP40-soluble protein abundance ([4]; concentration: 6mM): 0.982 ± 0.024
- NP40-soluble protein abundance ([4]; concentration: 8mM): 0.973 ± 0.07
- NP40-soluble protein abundance ([4]; concentration: 10mM): 0.993 ± 0.052
- NP40-soluble protein abundance ([5]; concentration: 1mM): 1.48 ± 0.058
- NP40-soluble protein abundance ([5]; concentration: 2mM): 1.53 ± 0.045
- NP40-soluble protein abundance ([5]; concentration: 4mM): 1.61 ± 0.043
- NP40-soluble protein abundance ([5]; concentration: 6mM): 1.68 ± 0.048
- NP40-soluble protein abundance ([5]; concentration: 8mM): 1.68 ± 0.069
- NP40-soluble protein abundance ([5]; concentration: 10mM): 1.69 ± 0.063
- NP40-soluble protein abundance ([6]; concentration: 1mM): 1.509 ± 0.011
- NP40-soluble protein abundance ([6]; concentration: 2mM): 1.65 ± 0.068
- NP40-soluble protein abundance ([6]; concentration: 4mM): 1.89 ± 0.099
- NP40-soluble protein abundance ([6]; concentration: 6mM): 2.14 ± 0.2
- NP40-soluble protein abundance ([6]; concentration: 8mM): 2.31 ± 0.075
- NP40-soluble protein abundance ([6]; concentration: 10mM): 2.4 ± 0.13
- NP40-soluble protein abundance ([7]; concentration: 1mM): 1.03 ± 0.024
- NP40-soluble protein abundance ([7]; concentration: 2mM): 1.02 ± 0.033
- NP40-soluble protein abundance ([7]; concentration: 4mM): 0.982 ± 0.034
- NP40-soluble protein abundance ([7]; concentration: 6mM): 1 ± 0.022
- NP40-soluble protein abundance ([7]; concentration: 8mM): 1.02 ± 0.023
- NP40-soluble protein abundance ([7]; concentration: 10mM): 1 ± 0.034
- NP40-soluble protein abundance ([8]; concentration: 1mM): 2.94 ± 0.086
- NP40-soluble protein abundance ([8]; concentration: 2mM): 2.89 ± 0.071
- NP40-soluble protein abundance ([8]; concentration: 4mM): 2.94 ± 0.14
- NP40-soluble protein abundance ([8]; concentration: 6mM): 2.96 ± 0.19
- NP40-soluble protein abundance ([8]; concentration: 8mM): 2.96 ± 0.088
- NP40-soluble protein abundance ([8]; concentration: 10mM): 2.84 ± 0.062
- NP40-soluble protein abundance ([9]; concentration: 1mM): 0.979 ± 0.055
- NP40-soluble protein abundance ([9]; concentration: 2mM): 0.996 ± 0.054
- NP40-soluble protein abundance ([9]; concentration: 4mM): 0.993 ± 0.097
- NP40-soluble protein abundance ([9]; concentration: 6mM): 0.988 ± 0.094
- NP40-soluble protein abundance ([9]; concentration: 8mM): 0.959 ± 0.066
- NP40-soluble protein abundance ([9]; concentration: 10mM): 0.956 ± 0.029

From the supplement of paper PMC6411743
